# Experimental data: PubChem BioAssay AID588519 (ICCB-Longwood Screening Facility, Harvard Medical School, 2011)
# The whole screen tested about 150,000 compounds, of which about 1,000 (0.67%) were called active. Rule as the data show it: active = % elongation below about 90%; inactive = the rest, inconclusive results apart. For the sample, actives were picked, then their nearest neighbours and some compounds at random.
# Target: Genome polyprotein (Poliovirus type 1 (strain Mahoney)) (UniProt P03300)
# Sequence (P03300 1749-2209 limits assumed): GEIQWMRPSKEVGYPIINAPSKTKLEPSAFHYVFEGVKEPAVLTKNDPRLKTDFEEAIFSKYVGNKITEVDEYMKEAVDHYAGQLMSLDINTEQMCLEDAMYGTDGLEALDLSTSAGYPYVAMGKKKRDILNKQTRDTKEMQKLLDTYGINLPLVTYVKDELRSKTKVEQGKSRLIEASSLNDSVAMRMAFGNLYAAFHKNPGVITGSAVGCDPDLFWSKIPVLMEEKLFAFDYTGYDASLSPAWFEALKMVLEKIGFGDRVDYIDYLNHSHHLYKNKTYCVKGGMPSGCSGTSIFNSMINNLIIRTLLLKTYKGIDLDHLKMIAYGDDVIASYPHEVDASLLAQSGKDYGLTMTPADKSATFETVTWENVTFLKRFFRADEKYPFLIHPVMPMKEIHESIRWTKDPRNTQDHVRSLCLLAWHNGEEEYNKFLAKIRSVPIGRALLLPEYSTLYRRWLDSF
# Test: poliovirus RdRp elongation inhibitors, primary screen, biochemical, fluorescence polarization, total intensity (AID 588519); as to z-score: compound at 16.7 µg/mL
# Conditions: poliovirus polymerase elongation, stronger effect = lower value; for % elongation: compound at 16.7 µg/mL; for z-score: measured here: FP z-score
# [1] = measured here: total intensity read-out
SMILES,% elongation,z-score,% elongation [1]
COC(=O)Cc1cnc(NC(=O)CSc2nc(C(C)C)cc(=O)[nH]2)s1,102% (inactive),0.3,100%
Cc1cc(C(=O)COC(=O)c2ccc(S(=O)(=O)NCc3ccco3)cc2)c(C)n1C,101% (inactive),-0.2,100%
CCC(c1nnc(SCc2nc3sc4c(c3c(=O)[nH]2)CCC4)n1Cc1ccccc1)N(C)C (centres undefined),114% (inactive),2,106%
CCOC(=O)c1c(NC(=O)COc2cc(C)ccc2C(C)C)sc(C)c1C,89% (active),-2.6,88%
Fc1ccc(NC(=S)N2CCN=C2Nc2ccc(F)cc2)cc1,87% (active),-5.7,82%
Clc1nc2ccccc2c(N2CCCCC2)c1CNC1CC1,104% (inactive),0.8,105%
NCC1OC(OC2C(N)CC(N)C(O)C2O[C@@H]2O[C@H](CO)[C@H](O)C2O)C(N)C(O)C1O (some centres undefined),99% (inactive),-0.1,103%
Cc1c(C(=O)NC(C)CCc2ccccc2)oc2c1C(=O)CCC2 (centres undefined),102% (inactive),0,102%
CC(=O)Nc1ccc(NC(=O)C(C)OC(=O)Cc2c[nH]c3ccccc23)cc1 (centres undefined),105% (inactive),0,108%
CCOc1ccccc1N(CC)C(=O)Nc1cn(C)c(=O)c2ccccc12,103% (inactive),-0.7,104%
O=C1C(Nc2ccc(O)cc2)=C(n2nnc3ccccc32)C(=O)c2ccccc21,79% (active),-2.2,79%
Cc1ccc(-n2c(C)cc(C(=O)CN3CC(C)OC(C)C3)c2C)cc1 (centres undefined),100% (inactive),-0.2,99%
CCC(Cc1ccccc1)NC(=O)c1ccco1 (centres undefined),99% (inactive),-0.3,100%
N#Cc1ccc(COC(=O)Cc2noc3ccccc23)cc1,109% (inactive),0.7,104%
O=C(Nc1ccccc1I)C1CCCO1 (centres undefined),101% (inactive),0.2,100%
CCOC(=O)C1(C(=O)OCC)C(c2ccccc2)CC(=O)CC1c1ccccc1 (centres undefined),99% (inactive),-0.3,96%
Cc1ccc2nc(C)c3c(c2c1)N(c1ccccc1)CC3,89% (active),-2.3,89%
C#CCN1CCS(=O)(=O)CC1,100% (inactive),-0.3,103%
Cc1cc(C)c(C(N)=O)c(SCC(=O)Nc2c(C)n(C)n(-c3ccccc3)c2=O)n1,103% (inactive),0.1,97%
C=CCSc1nnc(NC(=O)CCNS(=O)(=O)c2ccccc2)s1,103% (inactive),0.2,107%
S=C(c1ccc(-c2ccccc2)o1)N1CCCCC1,99% (inactive),-0.3,101%
Cc1c(C=Nc2ccc(S(=O)(=O)N(C)C)cc2)c(O)n(C)c(=O)c1C#N,104% (inactive),0.1,114%
O=C(CSc1nnnn1-c1ccccc1)NCCC12CC3CC(CC(C3)C1)C2,102% (inactive),-0.1,107%
